ALR inh: inhibitors of human sulfhydryl oxidase ALR; P55789; purified ALR, DTT oxidation, H2O2 HRP-luminol luminescence; inhibition, % (test concentration not listed); 3.8% of 290,000 active;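 active = mean replicate inhibition above about 79%, with every replicate also reaching it, limit read from the data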
Target sequence (P55789 whole entry, looked up): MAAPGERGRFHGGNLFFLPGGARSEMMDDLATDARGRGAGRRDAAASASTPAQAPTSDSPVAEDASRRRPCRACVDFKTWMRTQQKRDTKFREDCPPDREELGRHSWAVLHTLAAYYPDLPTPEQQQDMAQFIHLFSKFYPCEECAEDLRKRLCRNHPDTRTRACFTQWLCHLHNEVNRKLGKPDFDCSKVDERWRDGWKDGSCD
UBC9 SUMO inh: inhibitors of human SUMOylation (UBC9) | HTRF SUMOylation assay, SAE1/SAE2 + UBC9, in vitro | AID 2006 | 0.36% of 290,000 active | P63279 | inhibition, % at 35 µM; in the data active = inhibition above about 50%, passing the limit was not always enough
Target sequence (P63279 whole entry, looked up): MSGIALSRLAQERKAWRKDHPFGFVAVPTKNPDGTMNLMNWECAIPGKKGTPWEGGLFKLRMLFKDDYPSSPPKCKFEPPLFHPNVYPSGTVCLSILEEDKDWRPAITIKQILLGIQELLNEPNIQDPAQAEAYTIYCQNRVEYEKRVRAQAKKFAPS
Cardio protect: modulators protecting cardiomyocytes from myocardial damage; H9c2 cardiomyocytes, H2O2 injury protection, ATPLite, 2 h; protection from H2O2 cell death, % at 20 µM; 0.63% of 360,000 active;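 active = compounds giving at least 50% protection of heart cells from peroxide-induced death in the single-dose screen, raw or plate-pattern-corrected value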;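 note: 0% = DMSO wells with peroxide and 100% = DMSO wells without peroxide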
NTR1 ag: agonists of human neurotensin receptor NTR1; P30989; NTR1-U2OS beta-arrestin-GFP spot imaging, agonist mode; activation, % at 20 µM; 0.17% of 330,000 active;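 active = activation at or above 40% of the spot to cytoplasm intensity ratio, with at least 20 cells analyzed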;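 note: 0% = DMSO without peptide and 100% = 100 nM NTR1 peptide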
* hit, by the source's call; · = no result shown. The list is not random: actives were taken first. Their share in the collection is about 3.9%.

SMILES	ALR inh	UBC9 SUMO inh	Cardio protect	NTR1 ag
c1csc(-c2nc3ccccn3c2NC2CCCCC2)c1	94*	19	6	1
COc1cccc(NC(=O)CN(C)CC(=O)NCc2ccc3c(c2)OCO3)c1	·	·	-2	-1
Cc1nn2c(-c3cccc(NC(=O)c4ccco4)c3)nnc2c2ccccc12	8	18	80*	2
O=C(c1ccc2c(c1)OCO2)N1CCN(c2ccccc2)CC1	98*	-1	3	-1
CCOc1ccc(C2Nc3ccccc3NC3=C2C(=O)CC(C)(C)C3)cc1OC (configuration not stated)	98*	6	11	0
COc1ccccc1NC(=O)Nc1nc(CC(=O)NCc2ccc(F)cc2)cs1	4	·	27	1
Cc1cc(NC(=O)CSc2cc(Cl)ccc2Cl)n(-c2ccccc2)n1	-4	-18	0	1
COc1ccc(-c2nc(=S)c3c(n2Cc2cccnc2)CC(C)(C)OC3)cc1	0	14	0	0
O=C(N/N=C/c1ccc(N2CCOCC2)s1)c1ccccc1Cl	88*	10	8	0
O=C(CSc1ccc2nnc(-c3cccnc3)n2n1)N1CCOCC1	-4	-1	-6	-1
O=C(CCC(=O)OCC(=O)c1ccc([N+](=O)[O-])cc1)NC1CCCCC1	80*	-9	-7	0
CC(OC(=O)Cn1[nH]c(=O)c2ccccc2c1=O)C(=O)Nc1ccc(F)cc1 (configuration not stated)	-1	·	62*	0
CCOC(=O)NC(=O)/C(C#N)=N/Nc1c(F)cccc1F	·	10	-6	-1
Cc1cc(-c2ccccc2)nc(N/N=C/c2ccc([N+](=O)[O-])cc2)n1	-2	4	53*	2
Nc1nn(-c2ccccc2)c(N)c1N=Nc1ccc2c(c1)OCO2	95*	23	-8	2
O=C(O)CSCC(=O)Nc1ccc(-c2nc3ccccc3s2)cc1	99*	12	-8	-1
COc1cc(/C=N/NC(=O)C(N)=O)cc(OC)c1O	99*	0	5	-2
COc1ccc(-n2cccc2/C=C2\C(=N)N3N=C(c4ccco4)SC3=NC2=O)cc1	3	88*	-6	2
Cc1ccc(C(=O)OCC(=O)Nc2ccccc2N2CCOCC2)cc1	92*	-9	13	4
COC(=O)c1ccccc1NC(=O)c1sc(=S)n(C)c1N	42	18	1	7
O=c1[nH]c(/C=C\c2cccc(F)c2)nc(O)c1[N+](=O)[O-]	91*	6	-2	-1
CCCCCCN1CC(O)=C(c2nc3ccccc3[nH]2)C1=N	5	14	-8	0
Cc1ccc(S(=O)(=O)NC(=NC2CCCCC2)c2ccc(Cl)cc2)cc1	-2	6	-10	2
O=C(O)c1ccc(N/N=C/C=C/c2ccccc2)cc1	92*	16	-9	-2
CC(=O)Nc1ccc(S(=O)(=O)N(C)CC(=O)Nc2ccccc2N2CCCC2)cc1	99*	·	-1	0
SMILES	ALR inh	UBC9 SUMO inh	Cardio protect	NTR1 ag
O=S1(=O)CCC(NS(=O)(=O)c2ccc3ccccc3c2)C1 (configuration not stated)	·	11	0	0
Cc1cccc(N2CCN(C(=O)C3CCN(c4ncnc5c4nc4n5CCCCC4)CC3)CC2)c1C	-4	-5	-5	17
Nn1c(SCC(=O)Nc2ccc(OC(F)F)cc2)nnc(Cc2ccccc2)c1=O	98*	·	5	2
CC(C)NC(=S)NN(c1ccccc1)c1ccccc1	99*	10	3	-4
CCCCCC(=O)Nc1ccccc1N1CCOCC1	99*	18	3	-2
CC1C(=O)C(C)C(c2cc(Cl)ccc2O)NC1c1cc(Cl)ccc1O (configuration not stated)	10	-7	-8	60*
Cc1ccccc1Cn1ccc(NC(=O)c2cnn3c(C(F)(F)F)cc(-c4ccco4)nc23)n1	·	-13	60*	10
COc1cccc(C(=O)COc2cccc(NC(=O)c3cccc([N+](=O)[O-])c3)c2)c1	-6	-14	35	5
COc1cc(/C=N\NC(=O)c2cccnc2)ccc1OC(=O)c1ccccc1Cl	-4	14	55*	19
CC(C(=O)NCC(=O)Nc1ccc(F)c(F)c1F)N1CCN(c2ccc(O)cc2)CC1 (configuration not stated)	99*	·	-11	0
CSc1ccc(C(=O)/C=C/c2ccc(N)cc2)cc1	97*	4	-18	3
NCC(O)CN(c1ccccc1)c1ccccc1 (configuration not stated)	99*	20	2	0
CCS(=O)(=O)N1CCN(Cc2ccc([N+](=O)[O-])cc2)CC1	0	15	3	-1
COc1ccc(S(=O)(=O)n2nc(OC(=O)c3ccccc3)cc2N)cc1	·	-13	42	2
CCOc1ccc(S(=O)(=O)NCCC(=O)N2CCN(C(C)=O)CC2)cc1	·	·	-3	·
CCOC(=O)c1ccc(NC(=O)C2CCN(S(=O)(=O)c3c(C)nn(C)c3C)CC2)cc1	98*	4	-4	1
CCOC(=O)c1cnc(Nc2nc3ccccc3o2)nc1CSc1nnc(C)s1	5	·	60*	1
Cc1cc(=O)oc2cc(OS(C)(=O)=O)ccc12	-4	14	-1	0
Cc1cc(Sc2nc(N)ncc2[N+](=O)[O-])ncn1	98*	-10	-34	0
O=c1[nH]c(SCCc2ccccc2)nc2c1CCC2	·	·	12	·
CCOC(=O)c1ccc(NC(=O)NCc2c(C)nn(CC)c2C)cc1	2	2	-15	0
O=C(COC(=O)c1ccc([N+](=O)[O-])o1)Nc1ccc2c(c1)OC(F)(F)O2	·	·	36	·
CCN(CC)c1ccc2c(C)c(CO)c(=O)oc2c1	99*	11	-8	2
Cc1[nH]c2ccccc2c1/C=N/NC(=S)NC(C)C	99*	2	-14	24
c1ccc2c(Nc3ccc4c(c3)OCCO4)c3c(nc2c1)CCC3	80*	23	-6	3
SMILES	ALR inh	UBC9 SUMO inh	Cardio protect	NTR1 ag
CCN(CC)c1ccc2c(c1)CCCN2	97*	49	·	6
Cc1ccc2nc(-c3ccncc3)cc(C(=O)Nc3ccc(F)cc3C)c2c1	-4	-6	2	3
N#Cc1ccc(/C=N/NC(=S)Nc2ccc(S(=O)(=O)N3CCOCC3)cc2)cc1	1	16	-4	0
COc1ccc(Br)cc1C=NNS(=O)(=O)c1ccc(C)cc1	·	·	-5	·
O=C(N/N=C/c1ccc(F)cc1)c1cccc(NC(=O)c2ccc(F)cc2)c1	-2	-17	14	3
CO[C@@]12[C@H](COC(N)=O)C3=C(C(=O)C(C)=C(N)C3=O)N1C[C@@H]1N[C@@H]12	-3	·	-4	0

Screens: PubChem, several laboratories
